These results are taken from PubChem BioAssay AID504408 (Broad Institute, 2011).

Hit rate of the full screen: of about 300,000 compounds, about 5,200 (1.7%) were called active.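 How the source made its calls: active means mean replicate activation of at least 50% with a set share of replicates each reaching 50%; inconclusive means only one of those two conditions met; inactive means mean below 50% and too few replicates reaching it.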 Many of the other results were omitted from the sample, so actives are more common in it than they were.

A short description of the experiment: HSF-1 response element luciferase induction – NIH3T3-HGL cells, MG132 stress, luminescence, single point, primary screen (AID 504408).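 Further: 0% = median of the neutral control wells and 100% = twice that signal.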 The note with it: NIH3T3-HGL HSF-1 luciferase reporter, MG132, 8 h; at 9 µM; hits give high values; 100% = twice DMSO control signal. For orientation: A reporter such as luciferase makes a cellular process visible.
Regarding `CC(NC(=O)c1ccccc1SCC(=O)N1CCCC1)c1ccccc1` (configuration not stated), the activation is -5.63% (inactive).
`Cc1ccc(CC2S/C(=C(/C#N)C(=O)N3CCOCC3)N(c3ccccc3)C2=O)cc1` (configuration not stated): the activation is 19.9% (inactive).
For `Cc1cccc(NC(=O)c2cc([N+](=O)[O-])ccc2N2CCN(C)CC2)c1`, the activation was 13.9% (inactive).
Regarding `O=C(c1ccc(F)c(S(=O)(=O)N2CCOCC2)c1)N(CCc1ccccc1)Cc1ccccc1`, the activation is 6.07% (inactive).
As for `COc1ccc(C2=NOC(Cn3nc(C(=O)NCc4ccc5c(c4)OCO5)cc3-c3ccccc3)C2)cc1` (configuration not stated), the activation was 7.07% (inactive).
For the compound `Cc1ccc(N/C=C/C(=O)c2ccccc2)cc1C`, the activation was 77.8% (active).
For `CCOc1ccc2nc(Nc3nc4ccc(NC(C)=O)cc4s3)sc2c1` the value was 36.7% (inactive).
For `CCOC(=O)c1ccc(CS(=O)c2ccc(Cl)cc2)o1` (configuration not stated), the activation is 8.33% (inactive).
Consider `O=C(Oc1ccc(-c2nnco2)cc1)c1ccc(F)c(S(=O)(=O)N2CCOCC2)c1`, for which the activation is 12.4% (inactive).
Consider `NC1=NC(c2ccc([N+](=O)[O-])cc2)N(c2ccc(F)cc2)C(N)=N1` (configuration not stated), for which the activation is -0.817% (inactive).
For `CCCCN(C1CCS(=O)(=O)C1)S(=O)(=O)c1ccc(C(C)C)cc1` (configuration not stated) the value was 0.442% (inactive); for `CC(=O)N1CCN(C(=O)c2cc(-c3ccc(Cl)s3)nc3ccccc23)CC1`, 18.1% (inactive).
As for `CCNc1nc(NCC)nc(N/N=C/c2ccc(O)c(OC)c2)n1`, the activation was -8.51% (inactive).
The value for `O=C(NN1CCOCC1)c1cccc(F)c1` was 13.3% (inactive); that for `CSc1nc2ccc(NC(=O)c3c(F)cccc3F)cc2s1` was 59.4% (active).
Take `Cc1ccc(Cn2c(C)nc3c(c2=O)c2nc4ccccc4nc2n3Cc2ccco2)cc1`: the activation is 100% (active).
The value for `OCCCNc1nc(-c2ccccc2)c2cc(Cl)ccc2n1` was -8.88% (inactive); that for `CCN1C(=O)[C@H]2[C@@H](c3ccc(C)cc3)N3C(=O)N(c4cccc(Br)c4)C(=O)[C@@]3(CC)[C@H]2C1=O` was -10.8% (inactive); that for `Cc1ccc(O)c(CNc2nc3ccccc3[nH]2)c1` was 83.1% (active).
`COc1ccc(C(=O)N2CC3(C)CC2CC(C)(C)C3)cc1OC` (configuration not stated): the activation was -7.35% (inactive).
Regarding `COc1ccccc1-c1cc(C(=O)NCCCn2ccnc2)no1`, the activation is -0.494% (inactive).
As for `CCN(CC(=O)Nc1c(F)cccc1F)C(=O)c1ccc(S(=O)(=O)N2CCCCC2)cc1`, the activation is -12.7% (inactive).
On to `Cc1cccc(OC(=O)c2sc3ncn(C)c(=O)c3c2C)c1`, for which the activation was 17.3% (inactive).
In the case of `COc1ccccc1CNS(=O)(=O)c1cc2c3c(c1)CCC(=O)N3CCC2`, the activation is 14.6% (inactive).
On to `C=CCOc1cccc(C2C(C(=O)c3ccc(C)o3)=C(O)C(=O)N2c2nnc(C)s2)c1` (configuration not stated), for which the activation was -4.03% (inactive).
For `O=C(Nc1ccccc1)Nc1nc2ccccc2s1` the value was 61.1% (active); for `COc1ccc(S(=O)(=O)Nc2ccc3oc(C)c(C(C)=O)c3c2)cc1`, -13% (inactive).
As for `CC(C)NC(=S)N1CCN(C(c2ccccc2)c2ccccc2)CC1`, the activation was 13.7% (inactive).
As for `CC(=O)Nc1cccc(C(=O)OCC(=O)NCc2cc(C)c(O)c(C)c2)c1`, the activation is 3.6% (inactive).
As for `COc1ccc(-c2c3c(=O)n(C)c(=O)n(C)c3cn2NC(C)=O)cc1`, the activation is -5.15% (inactive).
Consider `COC(=O)N/N=C/c1c[n+]([O-])c2ccccc2[n+]1[O-]`, for which the activation was 0.846% (inactive).
As for `CCCCn1c(N)c(N(CCOC)C(=O)c2cccc(S(=O)(=O)N(C)c3ccccc3)c2)c(=O)[nH]c1=O`, the activation was 0.234% (inactive).
For `N#CC(=C1SC=CS1)c1nc(-c2ccccc2)cs1` the value was 44.5% (inactive); for `Cc1csc(NC(=S)Nc2cccc(Cl)c2)n1`, 58.4% (active).
Consider `Cc1cc(NC(=O)CCS(=O)(=O)c2ccc(F)cc2)no1`, for which the activation was -7.32% (inactive).
Take `CCOc1ncccc1C(=O)NNC(=O)c1cccc(S(=O)(=O)Nc2ccccc2OC)c1`: the activation was -1.67% (inactive).
For the compound `CCOC(=O)c1cc(C(C)C)sc1NC(=O)COC(=O)c1nccnc1N`, the activation was -14.3% (inactive).
As to `CCOC(=O)N1CCN(C(=O)CSc2nc(=O)n3cccc(C)c3n2)CC1`, the activation was -0.428% (inactive).
`CCOc1ccc(N/C=C/C(=O)c2ccccc2)cc1`: the activation was 23.5% (inactive).
Regarding `Brc1ccc2nc(N3CCCC3)sc2c1`, the activation is 68.3% (active).
The value for `Cc1ccc(Cc2nc(-c3cccc(C)c3)no2)cc1` was 17.5% (inactive).
The value for `CC(=O)CC(CC(=O)NC1CCCCC1)c1ccccc1` (configuration not stated) was -2.27% (inactive); that for `CC(=O)Cn1ncc(N2CCOCC2)c(Br)c1=O` was -14.8% (inactive); that for `C/C(CCC(=O)OC[C@H]1O[C@H](C#Cc2ccccc2)C=C[C@@H]1Oc1ccc(C)cc1)=N\OC[C@@H](O)[C@H]1O[C@@H]2OC(C)(C)O[C@@H]2[C@H]1O` was 61.7% (active).
On to `COc1ccc(C(=O)CCc2ccccc2O)c(OC)c1`, for which the activation was 58% (active).
`Cc1cccc(Nc2nc3c(S(=O)(=O)c4ccccc4)nnn3c3ccccc23)c1C`: the activation is 8.48% (inactive).
Turning to `O=C(Nc1ccccc1N1CCOCC1)c1csc2c1CCCC2`, the activation was 6.54% (inactive).
In the case of `CCOC(=O)C1=C(CN2CCc3ccccc32)NC(=O)NC1c1ccc(Cl)cc1` (configuration not stated), the activation is 58.6% (active).
Turning to `O=C(COc1ccccc1F)Nc1nc(-c2ccccn2)cs1`, the activation is -13.1% (inactive).
Consider `CCCCCN(C(=O)CCC(=O)OCCOc1ccc(OC)cc1)c1c(N)n(CCCC)c(=O)[nH]c1=O`, for which the activation was 2.74% (inactive).
In the case of `COc1ccc(CNC(=O)CNC(=O)c2sc3ccccc3c2Cl)cc1OC`, the activation is 5.99% (inactive).
For the compound `CC(C)c1cc(CN2CCOCC2)cc(C(C)C)c1O`, the activation is 4.46% (inactive).
For `CCC1Nc2ncnc(N3CCN(c4ccccc4)CC3)c2N(Cc2ccc(Cl)cc2)C1=O` (configuration not stated) the value was 22.3% (inactive).
In the case of `O=C(Nc1ccc(Br)cn1)c1ccc([N+](=O)[O-])o1`, the activation was 131% (active).
In the case of `COc1cc(C(=O)OCc2ccc([N+](=O)[O-])cc2)cc(OC)c1OC`, the activation was 12.4% (inactive).
As to `CCN(CC(=O)Nc1c(F)cccc1F)C(=O)c1ccc(Sc2nncn2C)c([N+](=O)[O-])c1`, the activation was -3.26% (inactive).
Consider `COc1ccc(C(CNC(=O)c2cccc(NS(=O)(=O)c3ccc(C)c(F)c3)c2)N2CCCC2)cc1` (configuration not stated), for which the activation is -2.57% (inactive).
On to `CC(=O)CC[C@@H](C)O[C@@H]1OC(C)[C@H](O)CC1O` (some centres not stated), for which the activation was -8.11% (inactive).
The value for `O=C(O)C(c1ccccc1)N1C(=O)/C(=C\c2ccc(-c3cccc(Cl)c3)o2)SC1=S` (configuration not stated) was -2.76% (inactive).
For `Cc1cccc([C@@H]2[C@@H]3C(=O)N(Cc4ccccc4)C(=O)[C@@H]3[C@]3(Cc4ccc(Cl)cc4)C(=O)N(c4cccc(Cl)c4)C(=O)N23)c1`, the activation is 13.8% (inactive).
Take `COc1cccc(CNC(=O)C(=O)NCCC2CCCCN2S(=O)(=O)c2ccc(C)cc2)c1` (configuration not stated): the activation was -8.41% (inactive).
With `O=C(c1cc(-c2ccco2)nc2ccccc12)N(Cc1nnc(-c2ccc(Cl)cc2)o1)C1CC1`, the activation is 16.1% (inactive).
As for `O=C(NCCNc1ccccc1[N+](=O)[O-])c1ccccc1F`, the activation was 55.9% (active).
In the case of `Cc1ccc(NC(=S)NC(=O)/C=C/c2ccc(Cl)cc2)cc1`, the activation is 8.91% (inactive).
For `c1ccc(CN=C2Nc3ccccc3CS2)nc1` the value was 58% (active); for `S=c1[nH]c(-c2cccs2)cn1-c1ccccc1`, 33.3% (inactive); for `CN(C(=O)CN1C(=O)NC(C)(CCc2ccccc2)C1=O)c1ccccc1` (configuration not stated), 5.79% (inactive).
For `Cc1ccc(-c2csc(-c3c[nH]c4ccccc34)n2)cc1`, the activation is 62% (active).
For `COc1ccc(C(=O)n2nc(C)c(Br)c2C)cc1OC` the value was 6.57% (inactive); for `CC(=O)c1c(C)[nH]c(C(=O)COC(=O)CCOc2ccc(C)cc2)c1C`, -0.193% (inactive).
On to `COc1ccc(-c2cn(-c3ccc(OC)cc3)c(=S)[nH]2)cc1`, for which the activation was 56.7% (active).
As for `CCCCn1c(N)c(N(CC(C)C)C(=O)CN(C)S(=O)(=O)c2ccc(F)cc2)c(=O)[nH]c1=O`, the activation was -2.61% (inactive).
Regarding `Cc1csc(=O)n1CC(=O)OCC(=O)N(CC(C)C)c1c(N)n(Cc2ccccc2)c(=O)[nH]c1=O`, the activation was 1.95% (inactive).
On to `Cc1cc(NC(=O)CSc2nc3cc(Cl)ccc3c(=O)n2Cc2ccco2)no1`, for which the activation is 1.94% (inactive).
For `Cc1ccsc1C(=O)N/N=C/c1ccc([N+](=O)[O-])cc1` the value was 59% (active).
For `COc1ccc(Cl)cc1NC(=O)CCN1CCOCC1` the value was -5.06% (inactive); for `COC(=O)CN1C(=S)N(c2ccccc2)C(=O)C1CC(=O)Nc1ccc(Cl)cc1` (configuration not stated), 4.42% (inactive); for `O=C(COc1ccccc1Cl)Nc1ccccc1C(=O)NC1CC1`, -14.4% (inactive).
For `Cn1c(=O)c([N+](=O)[O-])c(Oc2ccccc2)c2ccccc21` the value was 6.27% (inactive); for `COc1ccc2c(c1)O/C(=C\c1ccccc1O)C2=O`, 61.8% (active); for `O=[N+]([O-])c1ccc(O)c(/C=N/Nc2ccccc2[N+](=O)[O-])c1`, -10.2% (inactive).
For `CN(C)c1ccnc(Oc2ccc(F)cc2)c1C#N`, the activation was 3.38% (inactive).
In the case of `C=CS(=O)c1sc(Cl)c(N2CCOCC2)c1[N+](=O)[O-]` (configuration not stated), the activation is 103% (active).
For `O=C(Cn1nc(CNc2ccc(Cl)cc2)[n+]2c1CCCCC2)c1ccc(Cl)cc1`, the activation is 19.7% (inactive).
In the case of `COc1ccccc1CCNC(=O)CN1C(=O)NC2(CCCC2)C1=O`, the activation was -21.2% (inactive).
For the compound `COc1ccc(S(=O)(=O)N2CCOCC2)cc1NC(=O)CSc1ncnc2ccccc12`, the activation is 72.7% (active).
For `COc1ccccc1C(=O)NCCC(=O)NC(C)CCc1ccccc1` (configuration not stated), the activation is 0.822% (inactive).
Regarding `O=c1c(-c2cccc(Cl)c2)c[nH]n1-c1ccccc1`, the activation is 7.2% (inactive).
In the case of `Cc1noc(C)c1CSCC(=O)Nc1ccc(Br)cc1Cl`, the activation is 1.94% (inactive).
For `Cc1cc(C)c2c3c(sc2n1)C(c1ccccc1)C(C#N)=C(N)O3` (configuration not stated), the activation was -10.5% (inactive).
Consider `CCC(C)N(C(=O)Cn1nc(C)c([N+](=O)[O-])c1C)C1CCS(=O)(=O)C1` (configuration not stated), for which the activation was -1.43% (inactive).
Consider `CSc1ncc(Sc2ccccc2)c(C(=O)O)n1`, for which the activation is 21.8% (inactive).
